Among all 24,000 compounds or so, about 40 (0.2%) were called active.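 Rule for the calls: active = inhibition of disassembly above about 33% (limit read from the data); inconclusive = likely self-fluorescent, control bead median signal at least 40; inactive = the rest.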 This excerpt belongs to a sample that is enriched for actives.

We go through 49 compounds from PubChem BioAssay AID751 (NMMLSC, 2007).

This test relates to 26S proteasome (yeast, GFP-tagged, ATP-dependent disassembly). Put plainly: inhibitors of ATP-driven 26S proteasome dissociation, primary screen, biochemical, bead-based flow cytometry, GFP-tagged proteasome (AID 751).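 Note: plate controls were ATP control with full disassembly for no effect and ATP-gamma-S intact proteasomes for full effect; higher percent means more bead fluorescence retained so stronger block of disassembly.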 The conditions noted are these: anti-FLAG beads, active compounds read high, concentration not given here. Background: In flow cytometry, cells or beads pass a laser one at a time.
Regarding `Cc1cccc(NC(=O)CSc2nnc(NC(=O)CN3CCOCC3)s2)c1`, the inhibition of disassembly is 0.22% (inactive).
Next, `COc1ccccc1NC(=O)CN1CCN(S(=O)(=O)c2ccc(Br)cc2)CC1`: -0.52% (inactive); `CN(C)S(=O)(=O)c1cccc(C(=O)Nc2cccnc2)c1`: 0.3% (inactive).
Next, `CCOC(=O)N1CCN(C(=O)c2n[nH]c(=O)c3ccccc23)CC1`: -0.81% (inactive).
In the case of `COCCn1c(CN(Cc2ccccc2)Cc2ccccc2)nc2c1c(=O)n(C)c(=O)n2C`, the inhibition of disassembly was 0.04% (inactive).
Next, `CCn1cc(C(=O)NC2CCCCCC2)c(=O)c2cc(S(=O)(=O)N3CCCCC3)ccc21`: -0.53% (inactive).
The value for `O=C(CN1CCN(C(=O)c2cccc(F)c2)CC1)Nc1ccccc1F` was 2.43% (inactive); that for `CCOC(=O)c1c(C)oc2ccc(OCC(=O)N(CC)CC)cc12` was 0.35% (inactive).
Next, `CCOC(=O)C1CCN(C(=O)Cc2c(C(=O)O)[nH]c3ccccc23)CC1`: 1.78% (inactive).
Take `Nc1nc(SCCOc2ccccc2)n[nH]1`: the inhibition of disassembly was 1.41% (inactive).
In the case of `COc1ccc(-c2c(C)nn3c(N4CCC(C(=O)N5CCCCC5)CC4)cc(C)nc23)cc1OC`, the inhibition of disassembly was -1.42% (inactive).
The value for `NS(=O)(=O)c1cc2c(cc1Cl)NC(C(Cl)Cl)NS2(=O)=O` (centres undefined) was -0.98% (inactive); that for `Cc1nn(-c2ccccc2)c2[nH]c(C(F)(F)F)cc(=O)c12` was 0.28% (inactive); that for `CN1CCN(CCCNC(=O)c2cc3c(=O)oc4ccccc4c3s2)CC1` was -0.65% (inactive).
Next, `O=C1CC(c2cccc(F)c2)C2=C(CCCC2=O)N1` (centres undefined): -0.41% (inactive); `COCCNC(=S)c1ccc(OC)cc1`: -2.83% (inactive); `CN(Cc1ccccc1)C(=O)CCNC(=O)Cn1cnc2ccccc2c1=O`: -0.53% (inactive).
Take `COc1cccc(N2C(=O)C3CCCN3C2c2ccc(F)cc2)c1` (centres undefined): the inhibition of disassembly was 137% (active).
The value for `COc1cccc(-n2c(Cc3cc(=O)[nH]c(=O)[nH]3)nnc2SCC(=O)Nc2ccccc2)c1` was -1.55% (inactive); that for `COc1ccc2oc(=O)c(C(=O)N3CCN(c4ccccc4F)CC3)cc2c1` was -0.83% (inactive).
Turning to `CC1CCC(NC(=O)c2ccc(N3CCCC3=O)cc2)CC1` (centres undefined), the inhibition of disassembly was 5.08% (inactive).
Next, `CC12CN3CC(C)(CN(C1)C3c1ccc(Cl)cc1Cl)C2=O` (centres undefined): 1.12% (inactive).
The value for `Cn1c(=O)[nH]c(=O)c2c1nc(N(CCO)Cc1ccccc1)n2Cc1ccccc1Cl` was 0.72% (inactive); that for `COc1ccc(CCNC(=O)CCCCn2c(=O)[nH]c3ccccc3c2=O)cc1OC` was -2.22% (inactive); that for `CC1C=CCC2C(=O)N(c3cccc(C(=O)N4CCCCCC4)c3)C(=O)C12` (centres undefined) was -0.22% (inactive).
Next, `COc1ccccc1-c1nc(C(F)(F)F)c(OC)o1`: -0.84% (inactive); `COC(=O)C1C(=O)c2c([nH]c(C(=O)OCCSC)c2C)CC1C` (centres undefined): -0.89% (inactive).
`Cc1ccc(C(c2sc3nc(C)nn3c2O)N2CCN(c3ccc(F)cc3)CC2)cc1` (centres undefined): the inhibition of disassembly is -0.24% (inactive).
`COc1ccc(NC(=O)CN2CCN(S(=O)(=O)c3ccc(F)cc3)CC2)cc1Cl`: the inhibition of disassembly is 0.32% (inactive).
Next, `Cc1cc(Nc2cccc(C)c2C)n2ncnc2n1`: 1.4% (inactive).
The value for `CCOC(=O)Cn1c(=O)oc2cc(S(=O)(=O)N(C)Cc3ccco3)ccc21` was 0.3% (inactive).
The value for `Cc1c(C(=O)N2CC(C)OC(C)C2)sc2nc(-c3ccccc3)cn12` (centres undefined) was 0.65% (inactive).
For the compound `Cc1ccc(C2CC(=O)NC(SCC(=O)OCc3ccccc3)=C2C#N)o1` (centres undefined), the inhibition of disassembly is -1.12% (inactive).
Next, `O=S(=O)(NCc1ccccc1Cl)c1cnc[nH]1`: 1.99% (inactive); `CC(=O)Nc1ccc(NS(=O)(=O)c2cc(C)sc2C)cc1`: 1.22% (inactive); `COc1cccc(NC(=O)Cn2cnc3sc(C)c(S(=O)(=O)N4CCN(C)CC4)c3c2=O)c1`: -0.73% (inactive).
Next, `Cc1ccccc1C(=O)NCCN=C1NS(=O)(=O)c2ccccc21`: -0.63% (inactive); `Cc1nc2ncnn2c(C)c1CCC(=O)N1CCN(C(=O)c2ccco2)CC1`: -0.22% (inactive); `CCCN(CCC)CCNC(=O)c1cc2c(C)nc3ccccc3c2o1`: 5.25% (inactive).
Next, `COc1cccc(Nc2nnc(SCC(=O)N3CC(C)OC(C)C3)s2)c1` (centres undefined): -3.96% (inactive); `Cc1ccc(NC(=O)C2CC(c3ccc(F)cc3)=NO2)cc1` (centres undefined): 0.38% (inactive).
Regarding `O=C1c2ccncc2C(=O)N1C1CCCCC1`, the inhibition of disassembly was -0.82% (inactive).
Next, `Cc1cc(Nc2ccc(Br)cc2F)n2ncnc2n1`: -4.6% (inactive); `COC(=O)c1ccccc1NC(=O)c1cncc(Br)c1`: 1.29% (inactive).
Next, `Cc1ccc(-c2nc(CS(=O)CC(=O)N3CCN(c4ncccn4)CC3)c(C)o2)cc1` (centres undefined): 4.64% (inactive).
Next, `CCN(CC)CCNC(=O)C1c2ccccc2C(=O)N(C)C1c1cn(C)c2ccccc12` (centres undefined): -2.19% (inactive).
`O=C(COc1ccccc1F)NC1CC1`: the inhibition of disassembly is -1.13% (inactive).
The value for `Cc1cc(C)c(C)c(S(=O)(=O)Nc2ccc(O)cc2)c1C` was 0.6% (inactive).
Consider `CC1CCCN(C(=O)c2ccc3c(c2)C(=O)N(CCC2=CCCCC2)C3=O)C1` (centres undefined), for which the inhibition of disassembly was -0.2% (inactive).
